According to the supplement of paper PMC11732987, “Enantioselective OTUD7B fragment discovery through chemoproteomics screening and high-throughput optimisation” (Communications Chemistry, 2025):

How the values were obtained:
Test in all cases: log2 ratio of Biotin-Ahx-Ub-VS probe labelling (compound/DMSO); higher = less target engagement, active = hit call of the paper (q ≤ 0.05, log2 ratio ≤ -1)
Settings in all cases: treatment time: 3 h
[1] = compound: ClCC(=O)N[C@H]1CCCc2ccccc12
How it was run: (§1)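 The values are mean compound-versus-vehicle ratios derived by unpaired t-test. For 3 h, triplicate HEK293T lysate samples (495 µg each) were treated with compound at a series of concentrations or with vehicle, after which Biotin-Ahx-Ub-VS was added to 0.5 µM final for 1 h. Labelled deubiquitinases were enriched with NeutrAvidin, digested with LysC and trypsin, and analysed by diaPASEF LC-MS/MS. Ratios are log2 values from global-median-normalised Spectronaut label-free quantities, using proteins with two or more unique peptides.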

[2] = compound: CCC1N(CCc2cc(OC)c(Cl)cc12)C(=O)CCl
How it was run: (§2)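 HEK293T lysate (495 µg per sample, in Tris/CHAPS/IGEPAL buffer with protease inhibitors) was treated in triplicate with compound at 50 or 200 µM or with DMSO for 3 h. It was then treated with Biotin-Ahx-Ub-VS (0.5 µM final) for 1 h. Labelled DUBs were NeutrAvidin-enriched, digested with LysC and trypsin, and run by diaPASEF LC-MS/MS. Median-normalised label-free quantities gave average log2 ratios compound/DMSO by unpaired t-test, using proteins with ≥2 unique peptides.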

[3] = compound: CCCC1N(CCc2cc(OC)c(OC)cc12)C(=O)CCl
How it was run: as §2

[4] = compound: CN(Cc1cccc(Br)c1)C(=O)CCl
How it was run: as §2

[5] = compound: CN(Cc1cccc(OCc2ccccc2C)c1)C(=O)CCl
How it was run: as §2

[6] = compound: CN(Cc1ccccc1)C(=O)CCl
How it was run: as §2

[7] = compound: COc1ccc(CN(C)C(=O)CCl)cc1
How it was run: as §2

[8] = compound: COc1cccc(CN(CCCc2ccccc2)C(=O)CCl)c1
How it was run: as §2

[9] = compound: ClCC(=O)N1CCc2cc(Cl)c(Cl)cc2C1
How it was run: as §2

[10] = compound: ClCC(=O)N1CCc2nc(ncc2C1)-c1ccccc1
How it was run: as §2

[11] = compound: ClCC(=O)N1CCc2nocc2C1
How it was run: as §2

[12] = compound: ClCC(=O)N1CCc2scc(Br)c2C1
How it was run: as §2

[13] = compound: ClCC(=O)NC(C1CCCC1)c1cccs1
How it was run: as §2

[14] = compound: CCC1N(CCc2sccc12)C(=O)CCl
How it was run: as §2

[15] = compound: CN1c2ccccc2C(CS1(=O)=O)NC(=O)CCl
How it was run: as §2

[16] = compound: Cl.ClCC(=O)N1CCc2ncncc2C1
How it was run: as §2

[17] = compound: Cl.Cn1ncc2C(CCCc12)NC(=O)CCl
How it was run: as §2

[18] = compound: ClCC(=O)NC1CCOc2ccccc12
How it was run: as §2

[19] = compound: ClCC(=O)NC1CCCc2ccccc12
How it was run: as §1

[20] = compound: ClCC(=O)N[C@@H]1CCCc2ccccc12
How it was run: as §1

Measured: log2 ratio of Biotin-Ahx-Ub-VS probe labelling

USP16 (UniProt Q9Y5T5)
Chain of UniProt Q9Y5T5 (Q9Y5T5 whole entry, looked up): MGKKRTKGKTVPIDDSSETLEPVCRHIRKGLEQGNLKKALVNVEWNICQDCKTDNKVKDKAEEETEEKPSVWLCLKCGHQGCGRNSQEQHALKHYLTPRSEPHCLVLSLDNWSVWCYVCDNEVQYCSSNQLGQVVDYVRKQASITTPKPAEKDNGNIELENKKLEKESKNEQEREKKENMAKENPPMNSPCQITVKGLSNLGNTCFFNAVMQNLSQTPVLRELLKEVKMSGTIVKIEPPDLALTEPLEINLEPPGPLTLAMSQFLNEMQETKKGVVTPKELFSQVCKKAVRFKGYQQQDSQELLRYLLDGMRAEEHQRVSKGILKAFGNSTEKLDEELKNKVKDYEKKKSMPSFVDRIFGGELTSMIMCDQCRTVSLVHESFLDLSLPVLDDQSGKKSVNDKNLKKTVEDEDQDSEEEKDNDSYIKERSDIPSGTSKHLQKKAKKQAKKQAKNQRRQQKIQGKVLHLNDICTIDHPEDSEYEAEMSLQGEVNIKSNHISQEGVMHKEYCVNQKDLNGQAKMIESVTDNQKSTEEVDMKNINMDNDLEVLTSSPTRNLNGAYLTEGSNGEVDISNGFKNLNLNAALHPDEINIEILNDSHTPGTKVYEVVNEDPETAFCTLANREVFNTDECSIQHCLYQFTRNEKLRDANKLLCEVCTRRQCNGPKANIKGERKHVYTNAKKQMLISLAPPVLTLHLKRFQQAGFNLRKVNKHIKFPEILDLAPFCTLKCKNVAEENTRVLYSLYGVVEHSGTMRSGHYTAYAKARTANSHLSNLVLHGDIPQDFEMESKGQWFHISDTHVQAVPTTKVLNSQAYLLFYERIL
active: [4]; compound concentration: 200uM -1.27 | [10]; compound concentration: 200uM -1.62
inactive: [1]; compound concentration: 3.13uM 0.0709 | [1]; compound concentration: 6.25uM -0.00683 | [1]; compound concentration: 12.5uM -0.0549 | [1]; compound concentration: 25uM 0.0133 | [1]; compound concentration: 50uM 0.0578 | [1]; compound concentration: 100uM -0.181 | [1]; compound concentration: 200uM -0.253 | [2]; compound concentration: 50uM -0.285 | [2]; compound concentration: 200uM -0.652 | [3]; compound concentration: 50uM -0.265 | [3]; compound concentration: 200uM -0.972 | [4]; compound concentration: 50uM -0.307 | [5]; compound concentration: 50uM -0.495 | [5]; compound concentration: 200uM -0.496 | [6]; compound concentration: 50uM -0.434 | [6]; compound concentration: 200uM -0.669 | [7]; compound concentration: 50uM -0.00981 | [7]; compound concentration: 200uM -0.105 | [8]; compound concentration: 50uM -0.312 | [8]; compound concentration: 200uM -0.936 | [9]; compound concentration: 50uM -0.694 | [9]; compound concentration: 200uM -0.189 | [10]; compound concentration: 50uM -0.0935 | [11]; compound concentration: 50uM -0.0383 | [11]; compound concentration: 200uM -0.326 | [12]; compound concentration: 50uM -0.507 | [12]; compound concentration: 200uM 0.00388 | [13]; compound concentration: 50uM -0.325 | [13]; compound concentration: 200uM -0.246

USP4 (UniProt Q13107)
Chain of UniProt Q13107 (Q13107 whole entry): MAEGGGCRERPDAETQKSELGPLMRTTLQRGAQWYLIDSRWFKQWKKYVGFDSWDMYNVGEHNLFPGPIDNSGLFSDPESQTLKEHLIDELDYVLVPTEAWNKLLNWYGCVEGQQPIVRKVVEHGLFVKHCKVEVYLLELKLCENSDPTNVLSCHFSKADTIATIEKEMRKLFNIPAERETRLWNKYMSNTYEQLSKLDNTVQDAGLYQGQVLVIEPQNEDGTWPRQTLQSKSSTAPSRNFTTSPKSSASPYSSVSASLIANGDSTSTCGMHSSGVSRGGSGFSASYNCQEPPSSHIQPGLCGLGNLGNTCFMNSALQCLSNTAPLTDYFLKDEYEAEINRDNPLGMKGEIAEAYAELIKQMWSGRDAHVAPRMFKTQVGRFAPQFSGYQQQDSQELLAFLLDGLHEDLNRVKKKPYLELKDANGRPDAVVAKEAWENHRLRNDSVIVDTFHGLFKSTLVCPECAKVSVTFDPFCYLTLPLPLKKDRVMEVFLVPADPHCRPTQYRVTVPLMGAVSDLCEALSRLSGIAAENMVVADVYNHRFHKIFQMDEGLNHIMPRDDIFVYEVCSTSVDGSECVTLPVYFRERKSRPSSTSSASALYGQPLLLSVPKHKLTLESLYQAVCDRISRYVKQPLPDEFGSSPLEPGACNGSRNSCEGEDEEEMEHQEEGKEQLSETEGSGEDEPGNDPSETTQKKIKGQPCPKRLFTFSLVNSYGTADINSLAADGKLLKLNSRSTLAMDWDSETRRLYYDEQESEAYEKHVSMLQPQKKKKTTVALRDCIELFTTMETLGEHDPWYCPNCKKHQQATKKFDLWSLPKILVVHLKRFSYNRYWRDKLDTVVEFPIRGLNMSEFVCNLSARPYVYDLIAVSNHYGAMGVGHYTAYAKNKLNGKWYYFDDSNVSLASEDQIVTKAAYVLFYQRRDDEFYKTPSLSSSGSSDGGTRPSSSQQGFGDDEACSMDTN
inactive: [14]; compound concentration: 50uM -0.339 | [14]; compound concentration: 200uM -0.482 | [15]; compound concentration: 50uM -0.215 | [15]; compound concentration: 200uM 0.178 | [16]; compound concentration: 50uM -0.548 | [17]; compound concentration: 50uM -0.0561 | [17]; compound concentration: 200uM 0.256 | [18]; compound concentration: 50uM 0.078 | [18]; compound concentration: 200uM -0.359 | [19]; compound concentration: 0.78uM 0.169 | [19]; compound concentration: 1.56uM 0.0194 | [19]; compound concentration: 3.13uM 0.211 | [19]; compound concentration: 6.25uM 0.184 | [19]; compound concentration: 12.5uM 0.134 | [19]; compound concentration: 25uM 0.0663 | [19]; compound concentration: 50uM -0.0777 | [19]; compound concentration: 100uM -0.146 | [19]; compound concentration: 200uM 0.149 | [20]; compound concentration: 0.78uM 0.155 | [20]; compound concentration: 1.56uM 0.0643 | [20]; compound concentration: 3.13uM 0.0496 | [20]; compound concentration: 6.25uM -0.232 | [20]; compound concentration: 12.5uM -0.312 | [20]; compound concentration: 25uM 0.121 | [20]; compound concentration: 50uM -0.0633 | [20]; compound concentration: 100uM 0.0515 | [20]; compound concentration: 200uM -0.637 | [1]; compound concentration: 0.78uM 0.0773 | [1]; compound concentration: 1.56uM 0.0727 | [1]; compound concentration: 3.13uM 0.172 | [1]; compound concentration: 6.25uM -0.243 | [1]; compound concentration: 12.5uM 0.0883 | [1]; compound concentration: 25uM -0.0943 | [1]; compound concentration: 50uM 0.0929 | [1]; compound concentration: 100uM -0.0812 | [1]; compound concentration: 200uM -0.126 | [2]; compound concentration: 200uM 0.334 | [3]; compound concentration: 50uM -0.121 | [3]; compound concentration: 200uM -0.75 | [4]; compound concentration: 50uM -0.457 | [4]; compound concentration: 200uM 0.551 | [5]; compound concentration: 50uM 0.0716 | [6]; compound concentration: 50uM -0.596 | [6]; compound concentration: 200uM -0.256 | [7]; compound concentration: 50uM -0.643 | [7]; compound concentration: 200uM 0.475 | [8]; compound concentration: 50uM 0.418 | [8]; compound concentration: 200uM -0.294 | [9]; compound concentration: 50uM 0.245 | [10]; compound concentration: 50uM 0.281 | [11]; compound concentration: 50uM -0.605 | [11]; compound concentration: 200uM 0.447 | [12]; compound concentration: 50uM 0.067 | [12]; compound concentration: 200uM -0.445 | [13]; compound concentration: 200uM -0.493
active: [16]; compound concentration: 200uM -1.33 | [2]; compound concentration: 50uM -1.04 | [5]; compound concentration: 200uM -1.72 | [9]; compound concentration: 200uM -1.88 | [10]; compound concentration: 200uM -1.65 | [13]; compound concentration: 50uM -1.38

FAM105A (UniProt Q9NUU6)
Chain of UniProt Q9NUU6 (Q9NUU6 whole entry): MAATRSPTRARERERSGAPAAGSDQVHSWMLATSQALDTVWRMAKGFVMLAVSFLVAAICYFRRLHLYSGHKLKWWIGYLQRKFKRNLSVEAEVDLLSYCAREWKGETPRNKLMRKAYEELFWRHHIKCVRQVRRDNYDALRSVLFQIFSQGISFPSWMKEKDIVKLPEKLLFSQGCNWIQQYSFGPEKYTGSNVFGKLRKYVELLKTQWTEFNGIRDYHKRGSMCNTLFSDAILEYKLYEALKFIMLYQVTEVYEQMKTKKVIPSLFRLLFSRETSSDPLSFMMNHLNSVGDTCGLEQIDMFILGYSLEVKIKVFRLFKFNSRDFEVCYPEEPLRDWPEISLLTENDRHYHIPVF
inactive: [14]; compound concentration: 50uM -0.137 | [14]; compound concentration: 200uM -0.0129 | [15]; compound concentration: 50uM 0.0298 | [15]; compound concentration: 200uM 0.102 | [16]; compound concentration: 50uM -0.0634 | [16]; compound concentration: 200uM -0.355 | [17]; compound concentration: 50uM -0.00158 | [17]; compound concentration: 200uM -0.0665 | [18]; compound concentration: 50uM -0.0638 | [18]; compound concentration: 200uM -0.105 | [19]; compound concentration: 0.78uM 0.0819 | [19]; compound concentration: 1.56uM 0.102 | [19]; compound concentration: 3.13uM -0.00663 | [19]; compound concentration: 6.25uM 0.0556 | [19]; compound concentration: 12.5uM 0.00386 | [19]; compound concentration: 25uM -0.153 | [19]; compound concentration: 50uM 0.14 | [19]; compound concentration: 100uM -0.0653 | [19]; compound concentration: 200uM 0.157 | [20]; compound concentration: 0.78uM 0.0146 | [20]; compound concentration: 1.56uM 0.139 | [20]; compound concentration: 3.13uM 0.288 | [20]; compound concentration: 6.25uM 0.071 | [20]; compound concentration: 12.5uM -0.0354 | [20]; compound concentration: 25uM -0.00679 | [20]; compound concentration: 50uM 0.0826 | [20]; compound concentration: 100uM 0.0658 | [20]; compound concentration: 200uM -0.0519 | [1]; compound concentration: 0.78uM 0.122 | [1]; compound concentration: 1.56uM -0.0166 | [1]; compound concentration: 3.13uM 0.227 | [1]; compound concentration: 6.25uM 0.317 | [1]; compound concentration: 12.5uM 0.0169 | [1]; compound concentration: 25uM 0.0586 | [1]; compound concentration: 50uM -0.064 | [1]; compound concentration: 100uM 0.0853 | [1]; compound concentration: 200uM 0.091 | [2]; compound concentration: 50uM 0.0998 | [2]; compound concentration: 200uM -0.0916 | [3]; compound concentration: 50uM -0.253 | [3]; compound concentration: 200uM -0.175 | [4]; compound concentration: 50uM -0.187 | [4]; compound concentration: 200uM -0.00846 | [5]; compound concentration: 50uM -0.255 | [5]; compound concentration: 200uM -0.114 | [6]; compound concentration: 50uM -0.198 | [6]; compound concentration: 200uM 0.0229 | [7]; compound concentration: 50uM -0.0227 | [7]; compound concentration: 200uM -0.0524 | [8]; compound concentration: 50uM -0.219 | [8]; compound concentration: 200uM -0.197 | [9]; compound concentration: 50uM 0.119 | [9]; compound concentration: 200uM -0.429 | [10]; compound concentration: 50uM -0.124 | [10]; compound concentration: 200uM -0.242 | [11]; compound concentration: 50uM -0.252 | [11]; compound concentration: 200uM -0.149 | [12]; compound concentration: 50uM 0.049 | [12]; compound concentration: 200uM -0.0833 | [13]; compound concentration: 50uM 0.0872 | [13]; compound concentration: 200uM 0.0369
